Source: PubChem BioAssay
HT1080 IDH1KD tx: qHTS for induction of synthetic lethality in tumor cells producing 2HG: qHTS for the HT-1080-IDH1KD cell line; HT-1080 IDH1 knockdown viability, ATP luminescence, 48 h; Potency, µM (highest dose often 46.1 µM), without a hit: at the top dose activity, negative = toxicity, hits mostly cytotoxic; AID 686971, 2013; 2% of 360,000 active;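 note: potency is the fitted concentration of half-maximal effect; 0% = DMSO wells and -100% = cell-free medium wells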
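Knockdown cells (IDH1KD HT-1080) received compounds 2 h after plating at 750 cells/well and were kept 48 h at 37 °C in 5% FBS RPMI. A CellTiter-Glo luminescence read gave % activity for curve fitting.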
HT1080-NT tox: qHTS for induction of synthetic lethality in tumor cells producing 2HG: qHTS for the HT-1080-NT fibrosarcoma cell line. HT-1080-NT fibrosarcoma viability, CellTiter-Glo ATP luminescence, 48 h. Potency, µM (highest dose often 46.1 µM), for inactives: at the highest dose activity, negative = less viability, usual class: cytotoxic. 1.6% of 360,000 active. AID 686970, 2013;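 note: NT is the 2HG producing partner of a matched IDH1 knockdown line; potency is the fitted concentration of half-maximal effect; 0% = DMSO-treated cells and -100% = media-only wells without cells; nearly all actives have a fitted effect of over 55% in size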
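Toxicity toward the 2HG-producing NT line was scored as %Activity, normalised to DMSO and no-cell wells, from CellTiter-Glo luminescence after 48 hours' treatment.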
TDP1 cell CPT: qHTS for Inhibitors of human tyrosyl-DNA phosphodiesterase 1 (TDP1): qHTS in cells in presence of CPT. chicken DT40 Tdp1-/-;hTDP1 cells + 20 nM CPT, ATP luminescence, 48 h. Potency, µM (doses to about 46.2 µM), inactives show top-dose activity change, negative = growth inhibition, hits mostly inhibitors. 12% of 420,000 active. AID 686979, 2013; note: potency is the fitted concentration of half-maximal effect; nearly all actives have a fitted effect of over 55% in size
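Chicken DT40 Tdp1-/- cells stably complemented with human TDP1 were seeded at 400 cells/well in medium containing 20 nM camptothecin, exposed to pin-transferred compounds, and grown at 37 °C for at least 48 hr. Viability was read as ATP luminescence.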
IL1B secr inh: qHTS for Inhibitors of Inflammasome Signaling: IL-1-beta AlphaLISA Primary Screen; THP-1 LPS/ATP IL-1B secretion, AlphaLISA, 16 h; stronger effect = lower value; activity change, % at 57.5 µM; 4.7% of 360,000 active; AID 743279, 2014; in the data active = activity change below about -50%; inconclusive = mostly about -30% to -49%
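THP-1 cells pretreated 1 hr with compounds (up to 57.5 uM final), then stimulated with LPS (250 ng/mL final) plus ATP (1.25 mM final); secreted IL-1B measured by AlphaLISA after 16 hr, decreased signal indicating inhibition.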
DT40 TDP1 no CPT: qHTS for Inhibitors of human tyrosyl-DNA phosphodiesterase 1 (TDP1): qHTS in cells in absence of CPT | Potency, µM (doses to about 46.2 µM), for inactives: at the highest dose activity change, negative = growth inhibition, most hits filed as inhibitors | 15% of 420,000 active | DT40 Tdp1-/- hTDP1 cells, no CPT, ATP luminescence, 48 h; note: potency is the fitted concentration of half-maximal effect; nearly all actives have a fitted effect of over 55% in size
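Compound effects on proliferation are scored in DT40 Tdp1-/-;hTDP1 cells in the absence of CPT. ATP levels (CellTiter-Glo luminescence) are recorded after a ≥48 hr, 37 °C incubation.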
An asterisk follows results filed as active; ? = inconclusive; nt = not tested or not shown; [ ] = remark or other dose. Shown are actives, neighbours in structure and some others; about 19% of the full set was active somewhere. Unless noted, calls come from the whole dose curve; as a rule, active = well fitted curve in the direction sought with a large enough effect; inconclusive = small, poorly fitted or top-dose-only effect, or another doubt; inactive = no such curve, though single readings can be large; an effect the other way counts as inactive or inconclusive. Unless noted, % is set by controls: 0 for no effect and ±100 for the full control effect.

SMILES | HT1080 IDH1KD tx | HT1080-NT tox | TDP1 cell CPT | IL1B secr inh | DT40 TDP1 no CPT
O=C(CC1C(=O)N(c2ccc(Cl)cc2)C(=S)N1CCc1ccncc1)Nc1ccc(F)cc1 (stereo not given) | ? | ? | ? | -63* | ?
CCCn1c(SCC(=O)N2CCCC2)nc2c1c(=O)n(C)c(=O)n2C | 1% | 0% | -14% | 0 | -1%
O=C(Cn1cc(C(F)(F)F)ccc1=O)N/N=C/c1ccc(F)cc1 | -4% | -13% | 23% | -6 | -27%
CCN1C(=O)[C@H]2[C@@H](c3ccc(C)cc3)N[C@]3(CCCN(Cc4ccc(C)cc4)C3=O)[C@H]2C1=O | ? | ? | ? | ? | 3%
COCCCN1CC(=O)N2C(c3cccc(C)c3)c3[nH]c4ccccc4c3C[C@H]2C1=O (stereo not given in full) | -20% | -21% | -14% | -3 | -20%
COc1ccc(CCC(C)NCc2ccccc2OC)cc1 (stereo not given) | -5% | 0% | 26µM* | -82* | ?
N=C(N)Cc1ccccc1Sc1ccccc1 | -18% | -3% | 9.2µM* | ? | 8.2µM*
COc1cccc(C(=O)Nc2cc(C(=O)NCc3ccc(C)cc3)ccc2N2CCC3(CC2)CC(c2cccc(Br)c2)=NO3)c1 | 0% | 0% | -12% | -5 | -9%
O=c1n(Cc2ccc([N+](=O)[O-])cc2)c2ccccc2c2nc(-c3ccccc3)nn12 | nt | nt | 7.3µM* | nt | ?
O=C(Cc1ccc(Br)cc1)Nc1nc2ccccc2[nH]1 | 7% | -5% | 6.5µM* | 18 | 2.3µM*
CNCCCC1c2ccccc2C=Cc2ccccc21 | 23µM* | 18µM* | ? | 0 | 23µM*
COC(=O)c1ccc(CN2C(=O)C(C)N(C(=O)c3c(F)cccc3F)c3ccccc32)cc1 (stereo not given) | 4% | -1% | 15µM* | 11 | 8.2µM*
CCCc1[nH]c(=O)c(C#N)c2c1CCCC2 | -18% | -18% | -15% | 18 | -10%
COC(=O)[C@]12CCCCC=C1N(Cc1ccco1)C(=O)[C@H](CC(=O)NCc1ccccc1)C2 | 0% | 27% | -23% | -11 | -23%
NC(=S)NNc1ccc(Cl)c(Cl)c1 | -11% | -7% | ? | 0 | ?
Cc1ccc(C(O)c2ncc(-c3ccc(Cl)cc3)[nH]2)c(C)c1 (stereo not given) | ? | ? | ? | 8 | 16µM*
Cc1cccc(CNC(=O)c2ccc(NC(=O)C3=CSCCO3)cc2)c1 | 6% | 8% | ? | -2 | ?
COc1ccccc1C(=O)Nc1sc(Nc2ccccc2)nc1C(N)=O | nt | nt | 12µM* | nt | 6.5µM*
COc1ccc2c(c1)OC[C@H]1[C@H]2N2C(=O)c3cc(C)ccc3NC(=O)[C@@]2(C)[C@H]1c1ccccc1 | -17% | ? | 16µM* | ? | ?
CSc1nc(N(C)C)nc(N(C#N)CCOC(C)=O)n1 | -10% | -17% | ? | -15 | ?
CCCCN(CC)c1nc(-c2ccncc2)nc2ccccc12 | ? | ? | 16µM* | -15 | ?
O=C(Nc1ccc(Cl)cc1Cl)C1=Cc2ccccc2OC1 | -3% | 1% | -20% | 4 | -17%
COCc1cc(O)c(O)c(O)c1-c1c(COC)cc(O)c(O)c1O | nt | nt | 5µM* | nt | 4.5µM*
COc1ccccc1CNC(=O)CC1Sc2ccccc2NC1=O (stereo not given) | 0% | 2% | 6% | 11 | -5%
Cc1onc(-c2c(F)cccc2Cl)c1C(=O)NC1=NCCS1 | -3% | 4%[9.24 µM] | -23% | -2 | ?
O=C1c2ccccc2C(=O)N1CCOc1cccc(Br)c1 | 3% | 1% | 0% | 0 | -5%
